The full data set covers some 8,800 targets. This sample favours those with a hit. About 0.5% of all pairs of compound and target were hits. A number with no mark means an inactive call.
Assays:
Assay in all cases: log2 fold change, soluble protein after heating vs DMSO (PISA); higher = thermal stabilisation; K562 lysate, 10 uM; active = over 0.2 and 3.5 SD of the protein, either way, in both replicates (recomputed)
[1] = compound: CCCS(=O)(=O)Nc1ccc(F)c(C(=O)c2c[nH]c3ncc(-c4ccc(Cl)cc4)cc23)c1F [vemurafenib]
Outline: (§1)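 A 30 min treatment with 10 μM compound was applied to crude K562 extract at 1 mg/mL protein in PBS pH 7.4 with 1 mM MgCl2. Heating for 3 min spanned 48°C-58°C, after which aliquots were pooled, adjusted to 0.5% NP-40 at 4°C and spun at 21,000xg for 90 min. TMTpro 16plex LC-MS/MS of the supernatant, with channel sums equalised, gave values recorded as log-two fold change in thermal stability against solvent controls, from duplicates.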

[2] = compound: CCCS(=O)(=O)Nc1ccc(F)c(C(=O)c2c[nH]c3ncc(Cl)cc23)c1F
Outline: as §1

[3] = compound: CCN(CCCOc1ccc2c(Nc3cc(CC(=O)Nc4cccc(F)c4)[nH]n3)ncnc2c1)CCOP(=O)(O)O [barasertib]
Outline: as §1

[4] = compound: CC[C@@H]1C(=O)N(C)c2cnc(Nc3ccc(C(=O)NC4CCN(C)CC4)cc3OC)nc2N1C1CCCC1
Outline: as §1

[5] = compound: CC[C@@H]1C(=O)N(C)c2cnc(Nc3ccc(C(=O)N[C@H]4CC[C@H](N5CCN(CC6CC6)CC5)CC4)cc3OC)nc2N1C(C)C [volasertib]
Outline: as §1

[6] = compound: CCn1c(C(=O)N(C2CC2)C2CC2)cc2c3c(ncn3C)c(Nc3cc(C)n(C)n3)nc21
Outline: as §1

[7] = compound: CCn1cc(-c2ccnc3[nH]c(-c4cccc(CN(C)C)c4)cc23)c(-c2ccc(NC(=O)N(C)C)cc2)n1
Outline: as §1

[8] = compound: CN1CCC(CNc2ccc3ncc(-c4cccc(OC(F)(F)F)c4)n3n2)CC1
Outline: as §1

[9] = compound: CN1CCN(CCOc2cc(OC3CCOCC3)c3c(Nc4c(Cl)ccc5c4OCO5)ncnc3c2)CC1 [saracatinib]
Outline: as §1

[10] = compound: CN1CCN(c2nc(C3=C(c4c[nH]c5ccccc45)C(=O)NC3=O)c3ccccc3n2)CC1 [sotrastaurin]
Outline: as §1

[11] = compound: CN1CC[C@H](c2c(O)cc(O)c3c(=O)cc(-c4ccccc4Cl)oc23)[C@H](O)C1 [alvocidib]
Outline: as §1

[12] = compound: CN1CCc2c(c3ccccc3n2Cc2ccc(C(=O)NO)cc2)C1 [Tubastatin A]
Outline: as §1

[13] = compound: CNC(=O)C1=CC=CC=C1NC2=NC(=NC=C2Cl)NC3=C(C=C(C=C3)N4CCOCC4)OC
Outline: as §1

[14] = compound: CNC(=O)c1ccc(Nc2ncc(C(F)(F)F)c(NCc3nccnc3N(C)S(C)(=O)=O)n2)cc1 [defactinib]
Outline: as §1

[15] = compound: CNc1nc(-c2ccc3c(N)n[nH]c3c2)cc(N2C[C@@H](C(=O)NC3CCCCC3)CC[C@H]2C)n1
Outline: as §1

[16] = compound: COC(=O)N[C@@H](C)CNc1nccc(-c2cn(C(C)C)nc2-c2cc(Cl)cc(NS(C)(=O)=O)c2F)n1 [encorafenib]
Outline: as §1

[17] = compound: COC(=O)[C@H](CCSC)NC(=O)C1=C(C=C(C=C1)NC[C@H](CS)N)C2=CC=CC=C2
Outline: as §1

[18] = compound: COc1cc(Nc2ncc3c(n2)-c2ccc(Cl)cc2C(c2c(F)cccc2OC)=NC3)ccc1C(=O)O [alisertib]
Outline: as §1

[19] = compound: COc1cc2nc(-c3cc(F)ccc3O)nc(N[C@@H]3CNC[C@H]3C(C)(C)O)c2cc1OC
Outline: as §1

[20] = compound: COc1cc2ncnc(Nc3ccc(F)c(Cl)c3)c2cc1OCCCN1CCOCC1 [gefitinib]
Outline: as §1

Sequence of UniProt Q15208 (Q15208 whole entry, looked up): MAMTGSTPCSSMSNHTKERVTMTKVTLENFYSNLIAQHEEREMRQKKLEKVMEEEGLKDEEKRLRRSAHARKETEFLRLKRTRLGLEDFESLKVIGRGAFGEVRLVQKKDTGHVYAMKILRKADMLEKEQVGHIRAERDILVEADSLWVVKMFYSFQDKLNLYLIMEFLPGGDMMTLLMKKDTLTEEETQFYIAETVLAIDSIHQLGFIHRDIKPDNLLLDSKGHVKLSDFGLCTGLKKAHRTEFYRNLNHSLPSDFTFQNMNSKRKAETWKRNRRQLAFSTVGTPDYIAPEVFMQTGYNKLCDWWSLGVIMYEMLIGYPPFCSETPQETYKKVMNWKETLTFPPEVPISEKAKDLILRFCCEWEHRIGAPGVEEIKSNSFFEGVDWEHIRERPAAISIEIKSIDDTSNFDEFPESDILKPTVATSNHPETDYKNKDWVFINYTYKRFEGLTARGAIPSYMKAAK
Sequence of UniProt Q8WU79 (Q8WU79 whole entry, looked up): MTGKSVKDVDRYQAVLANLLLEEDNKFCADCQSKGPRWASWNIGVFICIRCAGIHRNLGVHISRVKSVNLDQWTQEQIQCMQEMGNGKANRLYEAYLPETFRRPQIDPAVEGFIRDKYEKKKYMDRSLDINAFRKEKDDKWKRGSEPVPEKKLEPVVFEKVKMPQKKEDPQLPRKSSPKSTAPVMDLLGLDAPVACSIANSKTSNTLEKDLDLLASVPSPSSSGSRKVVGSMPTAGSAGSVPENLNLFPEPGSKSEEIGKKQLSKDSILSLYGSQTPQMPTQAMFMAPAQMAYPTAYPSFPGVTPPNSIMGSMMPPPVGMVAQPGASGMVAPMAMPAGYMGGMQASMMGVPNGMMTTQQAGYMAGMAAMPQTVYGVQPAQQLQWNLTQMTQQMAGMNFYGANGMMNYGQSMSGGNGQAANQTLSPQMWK
Sequence of UniProt Q92540 (Q92540 whole entry, looked up): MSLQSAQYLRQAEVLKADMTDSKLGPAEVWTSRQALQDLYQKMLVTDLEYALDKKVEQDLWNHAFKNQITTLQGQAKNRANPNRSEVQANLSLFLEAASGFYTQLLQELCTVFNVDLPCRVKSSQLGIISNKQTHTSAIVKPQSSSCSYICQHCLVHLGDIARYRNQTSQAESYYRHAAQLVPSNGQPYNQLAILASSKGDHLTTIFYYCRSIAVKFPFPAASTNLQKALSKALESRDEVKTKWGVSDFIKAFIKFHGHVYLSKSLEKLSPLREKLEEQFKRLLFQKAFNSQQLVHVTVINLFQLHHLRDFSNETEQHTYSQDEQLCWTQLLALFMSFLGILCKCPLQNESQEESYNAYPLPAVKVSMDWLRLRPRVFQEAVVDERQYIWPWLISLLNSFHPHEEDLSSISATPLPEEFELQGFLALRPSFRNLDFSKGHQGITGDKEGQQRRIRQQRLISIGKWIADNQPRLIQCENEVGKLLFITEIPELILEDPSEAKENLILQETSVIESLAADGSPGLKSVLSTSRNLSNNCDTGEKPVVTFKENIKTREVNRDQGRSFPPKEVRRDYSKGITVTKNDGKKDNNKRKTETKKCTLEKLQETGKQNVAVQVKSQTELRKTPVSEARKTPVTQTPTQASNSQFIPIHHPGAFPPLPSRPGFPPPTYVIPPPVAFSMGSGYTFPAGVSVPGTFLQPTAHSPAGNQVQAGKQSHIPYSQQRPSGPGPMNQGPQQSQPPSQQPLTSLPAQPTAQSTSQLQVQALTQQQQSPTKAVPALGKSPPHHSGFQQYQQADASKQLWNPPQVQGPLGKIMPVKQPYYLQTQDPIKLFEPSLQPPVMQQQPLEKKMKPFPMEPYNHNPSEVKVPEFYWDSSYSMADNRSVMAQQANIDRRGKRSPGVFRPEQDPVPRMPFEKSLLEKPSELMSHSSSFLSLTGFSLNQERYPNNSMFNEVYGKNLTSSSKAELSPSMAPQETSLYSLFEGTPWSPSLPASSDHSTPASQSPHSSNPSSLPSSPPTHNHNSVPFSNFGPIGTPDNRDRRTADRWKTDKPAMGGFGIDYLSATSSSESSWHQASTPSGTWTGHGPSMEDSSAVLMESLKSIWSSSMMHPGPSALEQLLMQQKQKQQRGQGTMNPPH
Sequence of UniProt O95793 (O95793 whole entry, looked up): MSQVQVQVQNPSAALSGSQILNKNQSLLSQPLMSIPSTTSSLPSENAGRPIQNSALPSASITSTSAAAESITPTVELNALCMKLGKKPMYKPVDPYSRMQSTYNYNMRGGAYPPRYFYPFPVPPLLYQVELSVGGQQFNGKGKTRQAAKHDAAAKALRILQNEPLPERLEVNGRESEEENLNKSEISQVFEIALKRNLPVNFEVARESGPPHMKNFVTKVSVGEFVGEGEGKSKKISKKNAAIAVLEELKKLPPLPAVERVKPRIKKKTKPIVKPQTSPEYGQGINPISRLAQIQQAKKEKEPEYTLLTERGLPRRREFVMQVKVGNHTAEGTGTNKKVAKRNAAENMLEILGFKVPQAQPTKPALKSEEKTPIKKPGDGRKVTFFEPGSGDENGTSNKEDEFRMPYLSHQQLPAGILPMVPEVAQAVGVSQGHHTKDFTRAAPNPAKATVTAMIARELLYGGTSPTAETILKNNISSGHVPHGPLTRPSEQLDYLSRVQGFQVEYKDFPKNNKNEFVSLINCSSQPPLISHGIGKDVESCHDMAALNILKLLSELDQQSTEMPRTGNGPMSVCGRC
Sequence of UniProt Q9C0B7 (Q9C0B7 whole entry, looked up): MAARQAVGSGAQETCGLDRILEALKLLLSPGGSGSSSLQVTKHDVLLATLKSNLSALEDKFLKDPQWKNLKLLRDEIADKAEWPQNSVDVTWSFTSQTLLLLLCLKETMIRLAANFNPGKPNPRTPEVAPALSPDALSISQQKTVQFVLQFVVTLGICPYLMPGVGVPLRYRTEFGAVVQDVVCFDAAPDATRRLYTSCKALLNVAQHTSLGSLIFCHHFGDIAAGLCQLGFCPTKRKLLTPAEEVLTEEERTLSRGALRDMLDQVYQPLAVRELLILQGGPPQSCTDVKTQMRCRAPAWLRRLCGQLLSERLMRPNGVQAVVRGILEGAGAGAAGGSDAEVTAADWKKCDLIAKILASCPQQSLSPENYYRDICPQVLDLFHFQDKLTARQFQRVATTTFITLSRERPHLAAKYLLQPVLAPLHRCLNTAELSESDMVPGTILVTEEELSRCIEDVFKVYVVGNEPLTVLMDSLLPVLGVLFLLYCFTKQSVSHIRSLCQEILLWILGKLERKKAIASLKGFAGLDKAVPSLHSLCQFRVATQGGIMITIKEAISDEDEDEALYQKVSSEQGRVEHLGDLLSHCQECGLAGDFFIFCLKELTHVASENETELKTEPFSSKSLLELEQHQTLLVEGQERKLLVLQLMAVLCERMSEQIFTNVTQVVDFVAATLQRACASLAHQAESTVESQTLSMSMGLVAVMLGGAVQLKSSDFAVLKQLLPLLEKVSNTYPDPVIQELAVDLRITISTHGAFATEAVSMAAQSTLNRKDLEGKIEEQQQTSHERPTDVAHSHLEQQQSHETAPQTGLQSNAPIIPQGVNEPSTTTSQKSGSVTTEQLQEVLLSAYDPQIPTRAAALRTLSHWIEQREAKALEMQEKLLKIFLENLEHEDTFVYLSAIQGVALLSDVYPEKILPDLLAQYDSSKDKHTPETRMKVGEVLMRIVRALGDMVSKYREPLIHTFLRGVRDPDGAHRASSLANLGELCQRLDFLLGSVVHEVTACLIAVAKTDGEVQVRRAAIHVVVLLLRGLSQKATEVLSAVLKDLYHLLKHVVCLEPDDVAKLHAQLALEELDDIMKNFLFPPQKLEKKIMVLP
Sequence of UniProt P53985 (P53985 whole entry, looked up): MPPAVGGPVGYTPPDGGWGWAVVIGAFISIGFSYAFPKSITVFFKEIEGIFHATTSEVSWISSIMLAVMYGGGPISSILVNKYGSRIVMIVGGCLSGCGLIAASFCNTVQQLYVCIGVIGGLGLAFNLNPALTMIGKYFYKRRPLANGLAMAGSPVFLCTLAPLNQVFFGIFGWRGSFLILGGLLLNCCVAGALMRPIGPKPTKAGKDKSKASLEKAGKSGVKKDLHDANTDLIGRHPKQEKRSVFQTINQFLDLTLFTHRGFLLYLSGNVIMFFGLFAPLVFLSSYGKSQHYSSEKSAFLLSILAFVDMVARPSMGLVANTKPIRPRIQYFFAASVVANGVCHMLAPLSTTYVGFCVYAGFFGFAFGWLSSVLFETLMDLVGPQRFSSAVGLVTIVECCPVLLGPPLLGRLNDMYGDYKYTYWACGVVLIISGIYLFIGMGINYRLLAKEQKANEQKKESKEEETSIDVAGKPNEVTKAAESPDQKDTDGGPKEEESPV
Sequence of UniProt Q96BD8 (Q96BD8 whole entry, looked up): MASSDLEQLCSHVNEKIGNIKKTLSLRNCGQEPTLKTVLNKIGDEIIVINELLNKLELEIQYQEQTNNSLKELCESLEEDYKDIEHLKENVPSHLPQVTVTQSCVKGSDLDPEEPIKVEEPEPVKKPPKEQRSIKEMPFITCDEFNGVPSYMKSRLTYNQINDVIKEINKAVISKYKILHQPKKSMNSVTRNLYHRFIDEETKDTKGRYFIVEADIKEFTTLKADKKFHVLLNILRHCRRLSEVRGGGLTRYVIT
Sequence of UniProt Q9NYA1 (Q9NYA1 whole entry, looked up): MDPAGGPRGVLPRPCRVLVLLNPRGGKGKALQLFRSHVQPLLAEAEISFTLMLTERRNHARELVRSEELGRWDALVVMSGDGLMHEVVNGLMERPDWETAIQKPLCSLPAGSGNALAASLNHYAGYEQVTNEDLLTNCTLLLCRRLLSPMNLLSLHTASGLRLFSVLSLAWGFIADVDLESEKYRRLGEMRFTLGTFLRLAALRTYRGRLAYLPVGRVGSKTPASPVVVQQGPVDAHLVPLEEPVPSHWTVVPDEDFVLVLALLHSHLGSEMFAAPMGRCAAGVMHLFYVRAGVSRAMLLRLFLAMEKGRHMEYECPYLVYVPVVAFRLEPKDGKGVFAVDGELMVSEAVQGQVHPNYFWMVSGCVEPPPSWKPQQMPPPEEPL
Sequence of UniProt Q96KF7 (Q96KF7 whole entry, looked up): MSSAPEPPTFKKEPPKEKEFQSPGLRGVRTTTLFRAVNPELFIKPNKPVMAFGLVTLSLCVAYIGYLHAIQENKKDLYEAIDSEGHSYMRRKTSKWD

Row | Target | log2 fold change [1] | log2 fold change [2] | log2 fold change [3] | log2 fold change [4] | log2 fold change [5] | log2 fold change [6] | log2 fold change [7] | log2 fold change [8] | log2 fold change [9] | log2 fold change [10] | log2 fold change [11] | log2 fold change [12] | log2 fold change [13] | log2 fold change [14] | log2 fold change [15] | log2 fold change [16] | log2 fold change [17] | log2 fold change [18] | log2 fold change [19] | log2 fold change [20]
1 | SRPK1 (UniProt Q96SB4) | 0.003 | 0.029 | -0.014 | 0.093 | -0.01 | 0.008 | 0.055 | -0.072 | 0.012 | 0.021 | 0.286 (active) | -0.062 | 0.189 | 0.106 | 0.008 | -0.029 | 0.102 | 0.006 | 0.015 | 0.018
2 | SMAP2 (UniProt Q8WU79) | -0.043 | 0.011 | 0.013 | 0.047 | -0.02 | 0.012 | 0.043 | -0.001 | 0.044 | -0.027 | 0.017 | -0.002 | -0.058 | 0.024 | -0.086 | 0.047 | -0.037 | -0.004 | 0.01 | -0.03
3 | SLC16A1 (UniProt P53985) | 0.026 | -0.015 | -0.051 | 0.07 | 0.043 | -0.034 | -0.419 (active) | 0.256 (active) | -0.003 | 0.02 | -0.133 | -0.012 | 0.042 | -0.007 | 0.024 | -0.016 | -0.059 | 0.045 | 0.018 | 0.032
4 | SPIRE1 (UniProt Q08AE8) | 0.009 | 0.05 | 0.023 | 0.051 | -0.016 | 0.003 | -0.298 | 0.077 | 0.017 | 0.089 | -0.101 | 0.02 | 0.038 | -0.024 | 0.084 | -0.046 | -0.036 | 0.02 | 0.076 | 0.049
5 | STAU1 (UniProt O95793) | 0.027 | 0.003 | 0.01 | 0 | -0.013 | 0.069 | 0.25 | -0.103 | 0.004 | -0.039 | 0.062 | -0.06 | 0.051 | 0.027 | -0.04 | 0.078 | -0.009 | 0.072 | -0.007 | 0.012
6 | SMG7 (UniProt Q92540) | 0.073 | 0.011 | 0.098 | 0.071 | -0.044 | 0.074 | -0.038 | -0.014 | 0.045 | -0.02 | -0.003 | 0.008 | 0.018 | 0.076 | -0.017 | 0.025 | 0.202 | 0.015 | 0.132 | 0.032
7 | SMIM8 (UniProt Q96KF7) | 0.037 | 0.048 | 0.088 | -0.003 | 0.012 | 0.057 | -0.382 (active) | 0.177 | -0.071 | -0.027 | -0.01 | 0.034 | -0.041 | 0.034 | 0.066 | 0.028 | 0.078 | 0.062 | 0.014 | -0.015
8 | TAPT1 (UniProt Q6NXT6) | 0.031 | 0.043 | -0.039 | 0.024 | 0.028 | -0.026 | -0.229 (active) | 0.106 | -0.014 | -0.002 | -0.101 | 0.037 | -0.086 | 0.047 | 0.056 | 0.053 | -0.074 | -0.016 | -0.006 | 0.055
9 | SPHK1 isoform 2 (UniProt Q9NYA1) | -0.009 | 0.034 | 0.008 | -0.051 | -0.022 | 0.171 | -0.003 | 0.056 | 0.086 | 0.029 | 0.023 | -0.114 | 0.046 | 0.076 | -0.175 | 0.018 | 0.006 | 0.045 | 0.022 | 0.069
10 | TANGO6 (UniProt Q9C0B7) | 0.062 | -0.113 | 0.036 | 0.023 | 0.042 | -0.054 | -0.187 | 0.121 | -0.011 | 0.081 | -0.094 | -0.031 | -0.005 | -0.047 | 0 | -0.024 | -0.009 | -0.022 | 0.027 | 0.117
11 | STK38 (UniProt Q15208) | -0.046 | -0.012 | 0.031 | -0.112 | -0.092 | 0.019 | 0.122 | 0.002 | -0.019 | 0.02 | 0.014 | -0.056 | 0.912 (active) | 0.502 (active) | -0.037 | -0.033 | 0.056 | 0.003 | 0.266 | 0.005
12 | SH3BGRL2 (UniProt Q9UJC5) | -0.013 | 0.021 | 0.022 | 0.076 | 0.006 | -0.007 | 0.387 (active) | -0.052 | 0.014 | 0.002 | 0.067 | 0.031 | 0.05 | 0.039 | 0.061 | -0.066 | 0.027 | -0.013 | -0.001 | -0.001
13 | SKA1 (UniProt Q96BD8) | -0.004 | -0.01 | -0.017 | -0.234 (active) | -0.121 | 0.003 | -0.167 | 0.021 | 0.071 | 0.066 | -0.046 | -0.064 | 0.001 | 0.015 | -0.008 | 0.129 | -0.055 | -0.017 | 0.017 | -0.006
14 | STK24 (UniProt B4DR80) | 0.009 | 0.005 | 0 | -0.03 | -0.017 | 0.005 | 0.02 | -0.007 | 0.005 | 0.046 | -0.029 | 0.02 | -0.022 | 0.11 | -0.008 | -0.012 | -0.039 | -0.037 | 0.078 | -0.052
15 | SNCA (UniProt P37840) | 0.042 | -0.039 | -0.027 | 0.08 | 0.072 | -0.022 | -0.109 | 0.287 | -0.035 | 0.068 | -0.094 | 0.172 | 0.028 | -0.019 | 0.269 | -0.026 | 0.204 | -0.021 | 0.117 | 0.089
16 | TAF6L (UniProt Q9Y6J9) | -0.029 | 0.035 | -0.05 | -0.245 (active) | -0.007 | -0.015 | 0.018 | 0.022 | 0.029 | 0.05 | 0.018 | -0.109 | -0.035 | 0.001 | -0.116 | 0.096 | -0.051 | 0.006 | 0.006 | -0.046
